Assay results as given in ChEMBL document CHEMBL3988442, “University of Dundee, Small-Polar-MMV Screening Library” (2021).
The whole screen tested about 48,000 compounds, of which about 13,000 (27%) showed an effect of 50% or more. The list shows a part of the results.

tested on: Wolbachia pipientis; experiment: Anti-Wolbachia Cell-Based Screen; type: functional; set-up: scale not given: in the data most compounds retested in dose-response had high values; settings: 5 µM

SMILES	Percent Effect [%]
CC1(C)C[C@H](CCNC(=O)c2ccncc2)c2ccccc2O1	152.5
Cc1oc(C)c(C(=O)NCc2cccnc2N(C)C)c1C	-9.408
COc1cc(NC(=O)C2CC(=O)N(c3cccc(F)c3)C2)ncn1 (centres undefined)	-6.208
Cc1ccccc1CSc1nc(N)cc(N2CCC(CC(N)=O)CC2)n1	7.144
O=C1CCc2ccccc2N1CCCn1cnnn1	-8.538
Cc1cc(N2CCN(c3nc4ccccc4cc3CO)CC2)nc(C)n1	9.089
Fc1ccc(-c2nc(CNC3CCc4ncnn4C3)co2)cc1 (centres undefined)	119.4
Cn1ccnc1CN1CCCCC1c1nc(-c2ccccc2)no1 (centres undefined)	18.03
Cc1cccnc1CN(C)C(C(=O)O)c1ccc(-c2ccn[nH]2)cc1 (centres undefined)	-12.44
Cc1cc(C)n(CC2CN(CC(=O)Nc3ccncc3)CCO2)n1 (centres undefined)	89.28
Cc1ccc(CC(=O)N2Cc3nccn3CC(CN(C)C)C2)cc1.O=C(O)C(F)(F)F (centres undefined)	14
COCCNC(=O)CCC1CCN(Cc2cccc(SC)c2)CC1	4.456
NC1(CNC(=O)c2cc3ccccc3[nH]2)CCCC1	106.9
Cc1cc(C)n(CC(C)NC(=O)C2(c3ccc(F)cc3)CC2)n1 (centres undefined)	-1.516
CCn1ccnc1CN1CCCN(C(=O)c2cnc(C)cn2)CC1	120.4
Cc1cccc(CN2CCCC3(CCN(c4cccnc4)C3=O)C2)n1 (centres undefined)	-4.562
COc1cc(N2CCC(c3nccn3Cc3ccccn3)CC2)ncn1	2.703
Cc1cc(=O)[nH]c(SC(C)C(=O)N2CCCN(C3CCCC3)CC2)n1 (centres undefined)	-14.72
Cc1n[nH]c(=O)c2c(NC(=O)CN3CCC(C)CC3)oc(C)c12	8.431
Cc1nc(C)n(C2CCCN(C(=O)c3cc4ccccc4n3C)C2)n1 (centres undefined)	8.769
CCCn1ccnc1-c1nccn1CCC(N)=O	-22.61
CCn1nc(C)c(C(=O)N2C[C@@H](CN(C)CCOC)[C@@H](CO)C2)c1C	114
CCNc1ccnc(NC2CCN(CC(N)=O)CC2)n1	2.921

SMILES	Percent Effect [%]
Cc1cc(=O)n2ncnc2n1CC(O)c1ccccc1F (centres undefined)	-9.153
C=C(C)CN1CCC(NC(=O)NCCc2ccccc2OC)CC1	1.808
O=C(O)C1(n2ccnc2)CCN(Cc2ccc3occc3c2)CC1	-4.381
CCc1ccsc1C(=O)NC(C#N)CC (centres undefined)	105.4
Cc1cc(NCCS(C)(=O)=O)nc2ccccc12	2.58
CC(C)CCN1C2(CCN(C(=O)C3(C)CC3)C2)c2ccccc2S1(=O)=O (centres undefined)	92.1
O=C(O)c1ccc(N2CCC(Oc3ccc(Cl)cc3)CC2)nc1	7.355
Cn1[nH]c(C2CCC2)c(-c2ccc3c(c2)OCO3)c1=N	9.847
CC(NCCn1cccn1)c1ccccc1F (centres undefined)	17.82
CC(C)CN(CC(O)c1ccccc1)C(=O)NC(C)C (centres undefined)	126.3
CCC(NCc1ccccc1C)c1ccccc1OCC(=O)NC (centres undefined)	-1.01
CCN(C)c1ncnc2c1CCN(CC1CCOC1)CC2.O=C(O)C(F)(F)F (centres undefined)	-11.17
COCc1nc(C(=O)NS(=O)(=O)c2cc(F)ccc2F)cs1	4.131
Cc1ccc(CN2C[C@H]3CN(C(=O)c4ccno4)CCN3C2=O)cc1	-7.285
CN(C)c1ncccc1CNS(=O)(=O)c1ccccc1Cl	109.5
Cc1nn(C)cc1C(=O)N1CCCC(n2nnc3cc(F)ccc32)C1 (centres undefined)	70.61
CN(C)c1cccc(C(=O)N2C[C@H]3CC[C@@H]2CN(C(=O)C2CCC2)C3)c1	-25.57
O=C(c1cncs1)N1CCC(Cc2cnc3[nH]ccc3c2)CC1	101.1
CNc1cc(CNC(=O)c2ccccc2OC)nc(-c2ccncc2)n1	104.1
Cc1ccccc1[C@@H]1CN(Cc2c(C)noc2C)C[C@H]1C(=O)O	-12.73
Cc1ncnc2c1CCN(Cc1nccs1)CC2.O=C(O)C(F)(F)F	-9.134
Cn1ccc(C(=O)NC2CCC23CCN(C(=O)C2CCOCC2)CC3)c1 (centres undefined)	-10.05
CCNc1ncc(C(=O)NCCc2csc(-c3ncccn3)n2)cn1	-22.07

SMILES	Percent Effect [%]
CN(Cc1ccsc1)C(=O)c1n[nH]c(N)c1-c1ccccc1	96.05
CNC(=O)Cc1noc(Cc2cccc(Br)c2)n1	1.573
c1ccc(COC2CCN(c3cncc(-n4cccn4)n3)CC2)cc1	1.342
COc1ccc(-c2cn(CCSc3ncn[nH]3)nn2)cn1	4.594
COc1cc(C)c(C2CC(=O)NCc3nc4sccn4c32)cc1C (centres undefined)	-46.51
CCN(Cc1ccoc1)C(=O)Nc1ccccc1CN1CCOCC1	2.801
CN(C)C(=O)c1cccn1-c1ccc2c(c1)OCCO2	99.12
O=C(CCC1CCCCC1)NCc1nnc2ccccn12	-0.7171
CN(CC1CCN(CCO)CC1)CC(O)c1ccc(F)cc1F (centres undefined)	7.101
O=C(NCCc1ccn(-c2ccc(F)cc2)n1)C1CCCO1 (centres undefined)	-8.284
O=C(O)C(F)(F)F.O=C(O)C(F)(F)F.c1cc2c(cc1CN1CC[C@H]3[C@H]1CCN3CC1CC1)OCO2	-18.3
CCn1cc(NC(=O)C2CCN(CC(=O)NC3CCCC3)CC2)cn1	91.7
Cc1cccc(N(CCC(N)=O)C(=O)c2cnccn2)c1	-11.19
NC(=O)C1CCCN1Cc1nccn1CC(F)(F)F (centres undefined)	-2.704
O=c1cc(N2CCCCC2)cnn1C[C@H](O)CO	78.69
CCN(C(=O)c1nc2c(s1)CCCN2S(C)(=O)=O)C(C)C	111.8
Cc1n[nH]cc1CNCC1(c2ccccc2Cl)CCOCC1	10.52
CCc1nc(CCNC(=O)Nc2ccc(C(=O)NC)cc2C)cs1	3.747
CC(Oc1ccc(F)cc1F)C(=O)N1CCC2(CCCO2)CC1 (centres undefined)	-4.107
CN1CC(=O)N(c2cccc(F)c2)CC12CCN(Cc1cncn1C)C2.O=C(O)C(F)(F)F.O=C(O)C(F)(F)F (centres undefined)	-8.718
Fc1cnc(N2CCCC3(CN(Cc4ccccc4)CCO3)C2)nc1.O=C(O)C(F)(F)F (centres undefined)	8.099
CCc1nc(CN(C)C(=O)C2CC(=O)N(c3cccc(O)c3)C2)no1 (centres undefined)	15.35
CCCc1ccc(S(=O)(=O)NCCNC(=O)c2ccoc2)cc1	-13.27
